# Measured values taken from the supplement of paper PMC8728848.
# Many of the other results were omitted from the sample, so the strongest signals are more common in it than they were.
# B1: PX14343F-bfa-562-20-562 (Bacteroides fragilis) (protein)
# chain: CDDFLDSFPQDTVTNENFWKSKEDADKVLVDIYASLLPKDAIFFDEAMSDNAYLVWDWWGGAQQVANGSYTTSGEIPTNRWNGSYEVIRKCWFLLEGIEKIEDISEQDKNKIIGETYFMLAYNYYVLTSYFGDVPLVTKTLAIPESKQLVRTPKAEVVDYAINKLKEAAVMLEGLSQEKGRVTADACRFLIARMYLYNGDYSNVLETVKLLEGKYQLYREGDTPYEDLFSGVAENSCEVILSVVCDKRVGEIYTSHGGNGIMLLKGITGEDPYRGVTPSGSLVDAYPMADGRLIHEAGSSYDPKKPYEGRDPRFYQSIVYPTGQIKYLDVETGTVKERLYDPEDPTTVPEHQYNYSQPSATGYMWNKYIDYSVYAMNSVWDCTNDIIVFRYADVLLMKAEALLQTKGESAKEEVCNLIDQLRDRCSCGRVHRENYNSKDELMELLKNERRIELANEGLRYMDLIRWKDAEKNTIVTGVGLTGQMYGAYMRKDGVGKDDKTVDVDNTPRRYIETRYFNASKGYLFPIPQKERDLNPNLTQNPNW
# Columns and labels:
# Assay in all cases: glycan array binding signal (z-score within array); higher = stronger binding
# Settings in all cases: glycan notation: IUPAC condensed, linker removed
# [1] = molecular target: Fuc(a1-2)Gal
# How it was run: (§1)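 Arrays were curated from the Consortium for Functional Glycomics database, 3228 in total, and kept only where the protein sequence was available. Binding is expressed as a within-array Z-score. This score was averaged across arrays of the same protein sequence at different concentrations or buffers and across linkers, and negative values can be read as non-binding.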
# [2] = molecular target: Fuc(a1-2)Gal(b1-3)GalNAc(b1-4)[Neu5Ac(a2-3)]Gal(b1-4)Glc
# How it was run: as §1
# [3] = molecular target: Fuc(a1-2)Gal(b1-4)[Fuc(a1-3)]GlcNAc(b1-2)Man(a1-3)[Fuc(a1-2)Gal(b1-4)[Fuc(a1-3)]GlcNAc(b1-2)Man(a1-6)]Man(b1-4)GlcNAc(b1-4)[Fuc(a1-6)]GlcNAc
# How it was run: as §1
# [4] = molecular target: Fuc(a1-2)Gal6S(b1-3)GlcNAc6S
# How it was run: as §1
# [5] = molecular target: Fuc(a1-2)Gal6S(b1-4)Glc6S
# How it was run: as §1
# [6] = molecular target: Fuc(a1-2)[GalNAc(a1-3)]Gal(b1-4)GlcNAc(b1-2)Man
# How it was run: as §1
# [7] = molecular target: Fuc(a1-2)[GalNAc(a1-3)]Gal(b1-4)GlcNAc(b1-6)GalNAc
# How it was run: as §1
# [8] = molecular target: Fuc(a1-3)[Gal(b1-4)]Glc6S
# How it was run: as §1
# [9] = molecular target: Fuc(a1-3)[Gal3S(b1-4)]Glc
# How it was run: as §1
# [10] = molecular target: Gal(a1-3)Gal(b1-3)GlcNAc(b1-3)GalNAc
# How it was run: as §1
# [11] = molecular target: Gal(a1-3)[Gal(a1-4)]Gal(b1-4)GlcNAc
# How it was run: as §1
# [12] = molecular target: Gal(a1-4)Gal(b1-4)GlcNAc(b1-2)Man(a1-3)[Gal(a1-4)Gal(b1-4)GlcNAc(b1-2)Man(a1-6)]Man(b1-4)GlcNAc(b1-4)GlcNAc
# How it was run: as §1
# [13] = molecular target: Gal(a1-4)Gal(b1-4)GlcNAc(b1-3)Gal(b1-4)Glc
# How it was run: as §1
# [14] = molecular target: Gal(b1-3)GlcNAc(b1-3)Gal(b1-4)GlcNAc(b1-2)[Gal(b1-3)GlcNAc(b1-3)Gal(b1-4)GlcNAc(b1-6)]Man(a1-6)[Gal(b1-3)GlcNAc(b1-3)Gal(b1-4)GlcNAc(b1-2)Man(a1-3)]Man(b1-4)GlcNAc(b1-4)[Fuc(a1-6)]GlcNAc
# How it was run: as §1
# [15] = molecular target: Gal(b1-3)GlcNAc(b1-3)Gal(b1-4)GlcNAc(b1-3)Gal(b1-4)GlcNAc(b1-2)[Gal(b1-3)GlcNAc(b1-3)Gal(b1-4)GlcNAc(b1-3)Gal(b1-4)GlcNAc(b1-6)]Man(a1-6)[Gal(b1-3)GlcNAc(b1-3)Gal(b1-4)GlcNAc(b1-3)Gal(b1-4)GlcNAc(b1-2)Man(a1-3)]Man(b1-4)GlcNAc(b1-4)[Fuc(a1-6)]GlcNAc
# How it was run: as §1
# [16] = molecular target: Gal(b1-3)GlcNAc(b1-6)Gal(b1-4)GlcNAc
# How it was run: as §1
# [17] = molecular target: Gal(b1-3)[Fuc(a1-4)]GlcNAc
# How it was run: as §1
# [18] = molecular target: Gal(b1-4)GlcNAc(b1-2)Man(a1-3)[Gal(b1-4)GlcNAc(b1-2)Man(a1-6)][Gal(b1-4)GlcNAc(b1-4)]Man(b1-4)GlcNAc(b1-4)[Fuc(a1-6)]GlcNAc
# How it was run: as §1
# [19] = molecular target: Gal(b1-4)GlcNAc(b1-2)Man(a1-3)[Gal(b1-4)GlcNAc(b1-2)Man(a1-6)][GlcNAc(b1-4)]Man(b1-4)GlcNAc(b1-4)[Fuc(a1-6)]GlcNAc
# How it was run: as §1
# [20] = molecular target: Gal(b1-4)GlcNAc(b1-2)Man(a1-6)[Man(a1-3)]Man(b1-4)GlcNAc(b1-4)GlcNAc
# How it was run: as §1
# [21] = molecular target: Gal(b1-4)GlcNAc(b1-2)[Gal(b1-4)GlcNAc(b1-4)]Man(a1-3)[GlcNAc(b1-4)][Gal(b1-4)GlcNAc(b1-2)Man(a1-6)]Man(b1-4)GlcNAc(b1-4)GlcNAc
# How it was run: as §1
# [22] = molecular target: Gal(b1-4)GlcNAc(b1-3)Gal(b1-4)GlcNAc(b1-3)Gal(b1-4)GlcNAc(b1-3)Gal(b1-4)GlcNAc(b1-2)Man(a1-3)[Gal(b1-4)GlcNAc(b1-3)Gal(b1-4)GlcNAc(b1-3)Gal(b1-4)GlcNAc(b1-3)Gal(b1-4)GlcNAc(b1-2)Man(a1-6)]Man(b1-4)GlcNAc(b1-4)GlcNAc
# How it was run: as §1
# [23] = molecular target: Gal(b1-4)GlcNAc(b1-3)Gal(b1-4)GlcNAc(b1-3)Gal(b1-4)GlcNAc(b1-3)Gal(b1-4)GlcNAc(b1-2)Man(a1-3)[Gal(b1-4)GlcNAc(b1-3)Gal(b1-4)GlcNAc(b1-3)Gal(b1-4)GlcNAc(b1-3)Gal(b1-4)GlcNAc(b1-2)Man(a1-6)]Man(b1-4)GlcNAc(b1-4)[Fuc(a1-6)]GlcNAc
# How it was run: as §1
# [24] = molecular target: Gal(b1-4)GlcNAc(b1-3)[Fuc(a1-3)GlcNAc(b1-6)]Gal(b1-4)Glc
# How it was run: as §1
# [25] = molecular target: Gal3S(b1-3)[Fuc(a1-4)]GlcNAc
# How it was run: as §1
# [26] = molecular target: Gal3S(b1-4)GlcNAc
# How it was run: as §1
# [27] = molecular target: Gal3S(b1-4)[Fuc(a1-3)]GlcNAc
# How it was run: as §1
# [28] = molecular target: Gal6S(b1-4)GlcNAc
# How it was run: as §1
binder,measurement,setting,value
B1,glycan array binding signal (z-score),[1],-0.039
same,glycan array binding signal (z-score),[2],0.115
same,glycan array binding signal (z-score),[3],-0.43
same,glycan array binding signal (z-score),[4],1.48
same,glycan array binding signal (z-score),[5],0.012
same,glycan array binding signal (z-score),[6],0.033
same,glycan array binding signal (z-score),[7],-0.301
same,glycan array binding signal (z-score),[8],-0.078
same,glycan array binding signal (z-score),[9],-0.368
same,glycan array binding signal (z-score),[10],-0.716
same,glycan array binding signal (z-score),[11],3.69
same,glycan array binding signal (z-score),[12],1.42
same,glycan array binding signal (z-score),[13],-0.481
same,glycan array binding signal (z-score),[14],1.83
same,glycan array binding signal (z-score),[15],1.38
same,glycan array binding signal (z-score),[16],-0.369
same,glycan array binding signal (z-score),[17],-0.027
same,glycan array binding signal (z-score),[18],-0.394
same,glycan array binding signal (z-score),[19],-0.937
same,glycan array binding signal (z-score),[20],0.332
same,glycan array binding signal (z-score),[21],0.08
same,glycan array binding signal (z-score),[22],0.79
same,glycan array binding signal (z-score),[23],-0.007
same,glycan array binding signal (z-score),[24],1.78
same,glycan array binding signal (z-score),[25],-0.53
same,glycan array binding signal (z-score),[26],0.086
same,glycan array binding signal (z-score),[27],0.472
same,glycan array binding signal (z-score),[28],0.658
